From PubChem BioAssay AID1159580 (chemical genetic matrix, 2015)
Several values for one entry are separate records, joined by “and”; a condition that tells them apart may be missing. Identical values can stand only once. The campaign covered roughly 5,500 compounds. About 2,000 (36%) were called active. Not shown: some 18% with an inconclusive outcome. Rule as the data show it: active = normalized growth mostly below about 0.91 (no sharp cut-off); inconclusive = no clear call, values can overlap the other calls; inactive = mostly above about 0.92. The list shows a part of the results.

Assay: chemical genetic growth profiling, strain panel (AID 1159580);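 also: tested at 20 µM; growth read once vehicle control cultures reached saturation at 30 °C; 1 = growth at the plate median or of vehicle wells; lower values mean less growth of the strain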
Conditions: S. cerevisiae deletion strains, growth OD

Measured: normalized growth

CC[N+](C)(C)c1cccc(O)c1
inactive: locus YAL013W, strain DEP1, stronger effect = lower value 0.992 and 1.06 | locus YAL021C, strain ccr4, stronger effect = lower value 1.02 | locus YAL026C, strain drs2, stronger effect = lower value 0.993 | locus YAL030W, strain snc1, stronger effect = lower value 1.01 | locus YAL040C, strain CLN3, stronger effect = lower value 0.997 | locus YBL061C, strain skt5, stronger effect = lower value 1 | locus YBR009C, strain hhf1, stronger effect = lower value 0.964 | locus YBR021W, strain FUR4, stronger effect = lower value 0.996 | locus YBR023C, strain chs3, stronger effect = lower value 1.02 | locus YBR171W, strain sec66, stronger effect = lower value 1 | locus YBR229C, strain ROT2, stronger effect = lower value 0.983 | locus YBR231C, strain swc5, stronger effect = lower value 1.03 | locus YBR279W, strain paf1, stronger effect = lower value 1.01 | locus YCL011C, strain gbp2, stronger effect = lower value 1.02 | locus YCL016C, strain dcc1, stronger effect = lower value 1.02 | locus YCL029C, strain bik1, stronger effect = lower value 0.966 | locus YCL061C, strain MRC1 (second series), stronger effect = lower value 1 | locus YCL061C, strain MRC1, stronger effect = lower value 1.02 | locus YCL069W, strain vba3, stronger effect = lower value 1.01 | locus YCR088W, strain abp1, stronger effect = lower value 1.01 | locus YDL005C, strain med2, stronger effect = lower value 1.02 | locus YDL035C, strain GPR1, stronger effect = lower value 1.01 | locus YDL040C, strain nat1, stronger effect = lower value 1.01 | locus YDL074C, strain BRE1, stronger effect = lower value 0.984 | locus YDL101C, strain DUN1, stronger effect = lower value 0.979 | locus YDL134C, strain PPH21, stronger effect = lower value 0.984 | locus YDL185W, strain tfp1, stronger effect = lower value 0.972 | locus YDL192W, strain arf1, stronger effect = lower value 0.992 | locus YDR001C, strain nth1, stronger effect = lower value 1 | locus YDR069C, strain doa4, stronger effect = lower value 1.02 | locus YDR101C, strain arx1, stronger effect = lower value 0.966 | locus YDR137W, strain rgp1, stronger effect = lower value 1.04 | locus YDR150W, strain NUM1, stronger effect = lower value 0.996 and 1 | locus YDR159W, strain sac3, stronger effect = lower value 0.993 | locus YDR162C, strain NBP2, stronger effect = lower value 0.999 | locus YDR195W, strain ref2 1.01 | locus YDR297W, strain sur2, stronger effect = lower value 1.01 | locus YDR318W, strain mcm21, stronger effect = lower value 0.971 | locus YDR334W, strain swr1, stronger effect = lower value 1.01 | locus YDR335W, strain msn5, stronger effect = lower value 1.01 | locus YDR363W, strain ESC2, stronger effect = lower value 1.01 | locus YDR388W, stronger effect = lower value 0.978 | locus YDR392W, strain spt3, stronger effect = lower value 0.92 | locus YDR502C, strain sam2, stronger effect = lower value 0.975 | locus YEL003W, strain gim4, stronger effect = lower value 0.995 | locus YEL037C, strain rad23, stronger effect = lower value 0.999 | locus YEL061C, strain CIN8 (second series), stronger effect = lower value 1.01 | locus YEL061C, strain CIN8, stronger effect = lower value 0.994 | locus YER002W, strain NOP16, stronger effect = lower value 0.998 | locus YER015W, strain faa2, stronger effect = lower value 0.999 | locus YER016W, strain bim1, stronger effect = lower value 1.01 | locus YER110C, stronger effect = lower value 0.97 | locus YER111C, strain swi4, stronger effect = lower value 0.998 | locus YER155C, strain BEM2 (second series), stronger effect = lower value 1.02 | locus YER155C, strain BEM2, stronger effect = lower value 0.949 | locus YER167W, strain BCK2, stronger effect = lower value 0.995 | locus YFR010W, strain ubp6, stronger effect = lower value 1 | locus YGL078C, strain dbp3, stronger effect = lower value 0.982 | locus YGL086W, strain mad1, stronger effect = lower value 1 | locus YGL167C, strain pmr1, stronger effect = lower value 1.01 | locus YGL173C, strain kem1, stronger effect = lower value 1.02 | locus YGL227W, strain vid30, stronger effect = lower value 1.02 | locus YGL240W, strain doc1, stronger effect = lower value 1.03 | locus YGL248W, strain PDE1, stronger effect = lower value 0.997 | locus YGL253W, strain hxk2, stronger effect = lower value 1.02 | locus YGR078C, strain PAC10, stronger effect = lower value 0.995 and 0.986 | locus YGR135W, strain pre9, stronger effect = lower value 0.973 | locus YGR229C, strain SMI1, stronger effect = lower value 1.01 | locus YGR252W, strain gcn5, stronger effect = lower value 1.06 | locus YHR013C, strain ard1, stronger effect = lower value 1.06 | locus YHR027C, strain rpn1, stronger effect = lower value 1.01 | locus YHR030C, strain SLT2, stronger effect = lower value 0.988 and 1.01 | locus YHR079C, strain IRE1 (second series), stronger effect = lower value 0.982 | locus YHR079C, strain IRE1, stronger effect = lower value 0.99 | locus YHR094C, strain hxt1, stronger effect = lower value 0.976 | locus YHR129C, strain ARP1, stronger effect = lower value 0.987 | locus YHR142W, strain chs7, stronger effect = lower value 1 | locus YHR200W, strain rpn10, stronger effect = lower value 0.968 | locus YIL066C, strain RNR3, stronger effect = lower value 0.985 | locus YIL073C, strain SPO22, stronger effect = lower value 0.982 | locus YIL125W, strain kgd1, stronger effect = lower value 0.997 | locus YIR030C, strain dcg1, stronger effect = lower value 0.974 | locus YJL092W, strain hpr5, stronger effect = lower value 1.01 | locus YJL095W, strain BCK1 (second series), stronger effect = lower value 1.01 | locus YJL095W, strain BCK1, stronger effect = lower value 0.973 and 1.02 | locus YJL115W, strain asf1, stronger effect = lower value 1.01 | locus YJL129C, strain trk1, stronger effect = lower value 1.02 | locus YJL134W, strain LCB3, stronger effect = lower value 0.991 | locus YJL154C, strain vps35, stronger effect = lower value 1 | locus YJL164C, strain tpk1, stronger effect = lower value 0.996 | locus YJL166W, strain qcr8, stronger effect = lower value 1.04 | locus YJL168C, strain set2, stronger effect = lower value 0.979 | locus YJL187C, strain SWE1 (second series), stronger effect = lower value 0.977 | locus YJL187C, strain SWE1, stronger effect = lower value 1.01 | locus YJR043C, strain POL32, stronger effect = lower value 0.984 | locus YJR066W, strain TOR1, stronger effect = lower value 0.931
